Test systems include NCI-H23 lung; NCI-H226 lung; NCI-H322M lung; HOP-62 NSCLC; HOP-92 NSCLC; NCI-H522 lung; A549/ATCC NSCLC; 786-0 renal; COLO 205 colon; DU-145 prostate; K-562 leukemia; MALME-3M melanoma; MDA-MB-231 breast; RXF 393 renal; SF-268 CNS; SF-295 CNS; SF-539 CNS; UACC-257 melanoma; M14 melanoma; NCI-H460 lung.
Common to all, as to assay: NCI-60 one-dose screen, 48 h (100 = growth as untreated, 0 = no growth, -100 = all killed)
Settings in all cases: 10 µM unless noted

This note sets out measurements from PubChem BioAssay (NCI).

Compounds without any hit were thinned out: in the full panel of roughly 83,000, 20% have a hit.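 Single-dose data. Exposure time 48 hours. Values below 10 considered active.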 Unmarked numbers belong to inactive results. Active and inactive are the calls of the source.

With `COc1ccc(-c2nnc(SCC(=O)N3CCN(c4cc5c(cc4F)c(=O)c(C(=O)O)cn5C4CC4)CC3)o2)cc1OC`, the growth is 101% in the test on NCI-H23 lung; 103% in the test with NCI-H226 lung; 96.2% in the test with NCI-H322M lung; 67% in the test with HOP-62 NSCLC; 51.6% in the test with HOP-92 NSCLC; 88.6% in the test with NCI-H522 lung. Moreover, the growth was 101% with A549/ATCC NSCLC; 69.3% in the test on 786-0 renal; 74.1% in the test with COLO 205 colon; 99.3% with DU-145 prostate; 74.5% in the test with K-562 leukemia; 101% with MALME-3M melanoma. In addition, the growth is 110% in the test on MDA-MB-231 breast; 118% in the test with RXF 393 renal; 104% in the test on SF-268 CNS; 89.1% with SF-295 CNS; 96.5% with SF-539 CNS; 101% in the test with UACC-257 melanoma. Moreover, in the test with M14 melanoma, the growth was 76.2%.

`COc1cc(NS(C)(=O)=O)ccc1Cc1c2ccccc2nc2ccccc12`: the growth with NCI-H23 lung is 11.2%; with NCI-H226 lung, -17.5% (active); with NCI-H322M lung it was 75.2%; in the test on HOP-62 NSCLC it was -13.9% (active); in the test on HOP-92 NSCLC, 21.2%; in the test on NCI-H522 lung, 43.2%. Besides, the growth in the test on A549/ATCC NSCLC was -11.8% (active); in the test on 786-0 renal it was -10.6% (active); with COLO 205 colon, 29.8%; in the test on DU-145 prostate, 11%; with K-562 leukemia, 18.2%; in the test on MALME-3M melanoma, 14.8%. Further, the growth in the test with MDA-MB-231 breast is 53.2%; with RXF 393 renal, -13.4% (active); with SF-268 CNS, 22.4%; in the test with SF-295 CNS, 3.77% (active); with SF-539 CNS, -28.5% (active); with UACC-257 melanoma it was 25%. For the same compound, in the test on M14 melanoma, the growth is 10%.

Turning to `C=CCn1c(SCC(=O)Nc2ccc(C(=O)/C=C/c3cc(OC)c(OC)c(OC)c3)cc2)nnc1-c1ccc(OC)cc1`, the growth is 22.2% with NCI-H23 lung; -36.5% (active) in the test with NCI-H226 lung; 17.3% in the test with NCI-H322M lung; -32.5% (active) in the test with HOP-62 NSCLC; 21.3% with HOP-92 NSCLC; -16.8% (active) with NCI-H522 lung. Besides, the growth was 4.04% (active) in the test with A549/ATCC NSCLC; -30.8% (active) with 786-0 renal; -7.79% (active) with COLO 205 colon; 5.32% (active) in the test with DU-145 prostate; 46.1% in the test with MALME-3M melanoma; 13.8% in the test on MDA-MB-231 breast. Moreover, the growth was -81.6% (active) with RXF 393 renal; 5.5% (active) in the test with SF-268 CNS; -21.4% (active) in the test on SF-295 CNS; -17.6% (active) in the test with SF-539 CNS; 13.6% with UACC-257 melanoma; 6.88% (active) in the test on M14 melanoma.

With `COc1ccc(-c2cnc(-c3ccc(F)cc3)[nH]2)cc1`, the growth is 88.2% in the test on NCI-H23 lung; 85.4% in the test on NCI-H226 lung; 213% in the test with NCI-H322M lung; 46.5% in the test on HOP-62 NSCLC; 103% in the test on NCI-H460 lung; 82.5% in the test with HOP-92 NSCLC. In addition, the growth in the test with NCI-H522 lung was 85.9%; in the test on A549/ATCC NSCLC, -55.7% (active); with COLO 205 colon it was 111%; in the test with DU-145 prostate, 113%; with K-562 leukemia, 57.1%; with MALME-3M melanoma it was 288%. For the same compound, the growth with MDA-MB-231 breast is 100%; with SF-268 CNS, 92.6%; in the test with SF-295 CNS, 96.6%; with SF-539 CNS, 105%; in the test with UACC-257 melanoma, -25.1% (active); in the test on M14 melanoma, -17.3% (active).

For the compound `Nc1nccc(=S)[nH]1`, the growth in the test with NCI-H23 lung is 92.7%; in the test on NCI-H226 lung, 103%; in the test with NCI-H322M lung, 101%; in the test on HOP-62 NSCLC it was 100%; in the test on HOP-92 NSCLC, 110%; with NCI-H522 lung it was 63.2%. In addition, the growth is 74.3% in the test with A549/ATCC NSCLC; 99.7% in the test on 786-0 renal; 127% with COLO 205 colon; 112% in the test on DU-145 prostate; 97.8% in the test on K-562 leukemia; 112% in the test on MALME-3M melanoma. Moreover, the growth in the test on MDA-MB-231 breast is 112%; with RXF 393 renal, 92.5%; in the test with SF-268 CNS it was 98.6%; in the test on SF-295 CNS it was 103%; in the test on SF-539 CNS, 107%; in the test on UACC-257 melanoma it was 75.7%. The growth with M14 melanoma is 106%.

Consider `COc1ccc(-c2nn(-c3cccc(Cl)c3)cc2-c2cc(-c3ccc(Br)cc3)[nH]c(=O)c2C#N)cc1`, for which the growth in the test on NCI-H23 lung is 86.8%; in the test on NCI-H226 lung, 84%; with NCI-H322M lung it was 83.9%; with HOP-62 NSCLC, 93.8%; in the test with HOP-92 NSCLC, 82.1%; in the test with NCI-H522 lung it was 74.7%. Further, the growth is 68.2% in the test with A549/ATCC NSCLC; 102% in the test on 786-0 renal; 104% in the test on COLO 205 colon; 56.5% in the test on DU-145 prostate; 81.8% in the test with K-562 leukemia; 69.1% in the test on MALME-3M melanoma. Moreover, the growth was 60.8% in the test with MDA-MB-231 breast; 75.3% in the test on RXF 393 renal; 89.1% with SF-268 CNS; 99.1% in the test on SF-295 CNS; 81% in the test on SF-539 CNS; 93.4% in the test on UACC-257 melanoma. The growth in the test on M14 melanoma is 81.4%.

Regarding `CC(C)(C)C(=O)Nc1nc2c(s1)CCc1ccn(S(=O)(=O)c3ccccc3)c1-2`, the growth in the test on NCI-H23 lung is 82.5%; in the test on NCI-H226 lung, 92.4%; in the test with NCI-H322M lung, 83.3%; in the test with HOP-62 NSCLC, 93.4%; in the test with HOP-92 NSCLC, 96.2%; in the test on NCI-H522 lung, 66.7%. Besides, the growth with A549/ATCC NSCLC is 76.6%; with 786-0 renal it was 81.8%; in the test on DU-145 prostate, 99.1%; in the test on K-562 leukemia, 69%; in the test with MALME-3M melanoma it was 99.6%; with MDA-MB-231 breast, 95.8%. The growth in the test with RXF 393 renal was 116%; in the test on SF-268 CNS it was 89.5%; in the test with SF-295 CNS it was 91.7%; with SF-539 CNS it was 99.4%; in the test on UACC-257 melanoma it was 95%; in the test on M14 melanoma it was 96.1%.

On to `Cc1ccc[n+](CC(=O)c2cccc3ccccc23)c1`, for which the growth with NCI-H23 lung was 102%; in the test on NCI-H226 lung, 96.2%; in the test with NCI-H322M lung, 97%; in the test on HOP-62 NSCLC it was 100%; in the test with HOP-92 NSCLC, 97.1%; in the test on NCI-H522 lung, 101%. Also, the growth in the test on A549/ATCC NSCLC was 111%; with 786-0 renal, 93.8%; with COLO 205 colon, 101%; in the test with DU-145 prostate, 115%; in the test with K-562 leukemia, 102%; in the test with MALME-3M melanoma it was 97.3%. Moreover, the growth is 130% in the test on MDA-MB-231 breast; 105% in the test with RXF 393 renal; 103% with SF-268 CNS; 97.1% with SF-295 CNS; 93.2% with SF-539 CNS; 112% in the test with UACC-257 melanoma.
